Results published in PubChem BioAssay (Tox21).
Inconclusive results are not listed. A call without a number means that no potency is given here. The source made the active and inactive calls. Unless noted, calls come from the whole dose curve; as a rule, active = well fitted curve in the direction sought with a large enough effect in the repeat runs; inconclusive = weak or mixed curves; inactive = no such curve, though single readings can be large; an effect the other way counts as inactive or inconclusive. Positions of bridges follow the written chain, without caps; N, C: chain ends. Non-standard residues stand in square brackets, D forms with d. Residues, ends and D or L forms follow the SMILES beside them. ξ: configuration not given here. *: point of attachment. d(aThr) = C[C@@H](O)[C@@H](N)C(=O)O; ξThr(3R) = C[C@@H](O)C(N)C(=O)O; X3 = CC[C@@H](C)CCCCC(=O)*; dDab = NCC[C@@H](N)C(=O)O

Assays:
[1] = qHTS assay for small molecule agonists of the p53 signaling pathway - cell viability (AID 651633; calls by dose curve; note: nearly all actives have a fitted effect of over 30% in size; note: potency is the fitted concentration of half-maximal effect)
Outline: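 p53RE-bla cells were treated with compound for 16 hours at 37 C. Cytotoxicity was then measured as CellTiter-Glo luminescence after 30 min at room temperature.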

[2] = qHTS assay for small molecules that induce genotoxicity in human embryonic kidney cells expressing luciferase-tagged ATAD5 - cell viability (AID 651634; calls by dose curve; note: nearly all actives have a fitted effect of over 25% in size; note: potency is the fitted concentration of half-maximal effect)
Outline: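 Cells (HEK293T, luciferase-tagged ATAD5) are seeded at 2,000 per well, dosed with compound or DMSO vehicle, and incubated 15.5 hr at 37C and 5% CO2. CellTiter-Fluor is added for 30 min before fluorescence is measured.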

[3] = qHTS assay for small molecule disruptors of the mitochondrial membrane potential - cell viability (AID 720634; calls by dose curve; note: nearly all actives have a fitted effect of over 20% in size; note: potency is the fitted concentration of half-maximal effect)
Outline: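 Cytotoxicity was measured by ATP quantitation in HepG2 wells that had first been treated with compound for 1 hr and stained with m-MPI dye; CellTiter-Glo incubation was 30 min at room temperature.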

[4] = qHTS assay for small molecule disruptors of the mitochondrial membrane potential (AID 720635); note: potency is the fitted concentration of half-maximal effect
Outline: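 HepG2 cells exposed to compound 1 hr at 37C, then Mito-MPS dye 30 min. Ratio read of aggregate (540/590 nm) versus monomer (490/535 nm) fluorescence.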

[5] = qHTS assay to test for compound auto fluorescence at 590 nm (red) in HepG2 cells (AID 720674)
Outline: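 HepG2 cells, 2,000 per well in MEM with 10% FBS, attached overnight at 37 C, then got 23 nL compound or DMSO. After 1 hr at 37 C, 5% CO2, red fluorescence was read at 540/590 nm against Rose Bengal sodium as reference.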

[6] = qHTS assay to test for compound auto fluorescence at 535 nm (green) in HepG2 cells (AID 720675)
[7] = qHTS assay to test for compound auto fluorescence at 460 nm (blue) in HEK293 cells (AID 720678)
Outline: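 Intrinsic compound fluorescence is recorded in live HEK293 cultures after overnight incubation at 37C, 5% CO2, using excitation 405 nm and emission 460 nm. Values are referenced to triamterene.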

[8] = qHTS assay to test for compound auto fluorescence at 590 nm (red) in HEK293 cells (AID 720679)
Outline: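 Red autofluorescence, HEK293 cells: 2,000 cells/well; attach 4-5 hr 37C; add 23 nL cpd or DMSO; incubate o/n 37C 5% CO2; read Ex540/Em590; Rose Bengal sodium reference.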

[9] = qHTS assay to test for compound auto fluorescence at 535 nm (green) in HEK293 cells (AID 720680)
[10] = qHTS assay to test for compound auto fluorescence at 460 nm (blue) in HEK293 cell free culture (AID 720681)
Outline: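 Compounds were added to cell-free DMEM with 10% FBS and fluorescence read directly. The blue channel used 405 nm excitation and 460 nm emission, with triamterene as the reference fluorophore.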

[11] = qHTS assay to test for compound auto fluorescence at 535 nm (green) in HEK293 cell free culture (AID 720682)
Outline: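 Cell-free medium (DMEM, 10% FBS) receives compound or DMSO by pintool. Plate read directly at Ex 485/Em 535 nm. Signal converted to fluorescein equivalency.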

[12] = qHTS assay to test for compound auto fluorescence at 590 nm (red) in HEK293 cell free culture (AID 720683)
Outline: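 Cell-free wells of DMEM with 10% FBS received compound, and intrinsic fluorescence was read at excitation/emission 540/590 nm. Values expressed as equivalence to Rose Bengal sodium.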

[13] = qHTS assay to test for compound auto fluorescence at 590 nm (red) in HepG2 cell free culture (AID 720684)
Outline: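 Rose Bengal sodium served as the reference for red signal. Test compounds were dispensed into serum-containing MEM (10% FBS) without cells, and plates were read at 540/590 nm.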

[14] = qHTS assay to test for compound auto fluorescence at 460 nm (blue) in HepG2 cell free culture (AID 720685)
Outline: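 Cell-free plates of MEM plus 10% FBS received 23 nL compound or DMSO vehicle; blue-channel (405/460 nm) intensity scored against triamterene as reference fluorophore.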

[15] = qHTS assay to test for compound auto fluorescence at 535 nm (green) in HepG2 cell free culture (AID 720686)
[16] = qHTS assay to test for compound auto fluorescence at 460 nm (blue) in HepG2 cells (AID 720687)
Outline: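 HepG2 cells in MEM with 10% FBS, attached overnight at 37 C, were exposed to compound or DMSO for 1 hr at 37 C, 5% CO2. Blue fluorescence was read at 405/460 nm, with triamterene as reference fluorophore.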

[17] = qHTS assay for small molecules that induce genotoxicity in human embryonic kidney cells expressing luciferase-tagged ATAD5 (AID 651632); note: nearly all actives have a fitted effect of over 15% in size
Outline: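 Cells were seeded at 2,000 per well, dosed with compound, and incubated 16 hr at 37C in 5% CO2. Luciferase activity was then quantified after a 30 min room-temperature incubation with Amplite.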

[18] = target: Glucocorticoid receptor (Homo sapiens) (UniProt P04150); assay: qHTS assay to identify small molecule agonists of the glucocorticoid receptor (GR) signaling pathway (AID 720691; active = well fitted activation curve with a large enough effect in the signal ratio in the repeat runs, not every such curve was filed as active; the % refers to the signal ratio); conditions: GR-bla HeLa, beta-lactamase reporter ratio, 18 h; activation: at 62.4 µM (top of the series)
Outline: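 Steps: seed GR-bla HeLa cells, incubate 4 h at 37 C/5% CO2; pin-transfer DMSO-dissolved compounds; incubate 18 h at 37 C; add LiveBLAzer B/G FRET substrate; after 2 h at room temperature, measure fluorescence.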

[19] = target: Glucocorticoid receptor (Homo sapiens) (UniProt P04150); assay: qHTS assay to identify small molecule antagonists of the glucocorticoid receptor (GR) signaling pathway (AID 720692; active = well fitted inhibition curve with a large enough effect in the signal ratio in the repeat runs, not every such curve was filed as active; the % refers to the signal ratio)
Outline: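 Antagonism was scored as loss of dexamethasone-driven (5 nM final) reporter signal in HeLa cells bearing a glucocorticoid response element–beta-lactamase construct, after 18 h compound exposure at 37 C and 2 h FRET substrate loading.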

Chain of Glucocorticoid receptor (Homo sapiens) (P04150 whole entry, looked up): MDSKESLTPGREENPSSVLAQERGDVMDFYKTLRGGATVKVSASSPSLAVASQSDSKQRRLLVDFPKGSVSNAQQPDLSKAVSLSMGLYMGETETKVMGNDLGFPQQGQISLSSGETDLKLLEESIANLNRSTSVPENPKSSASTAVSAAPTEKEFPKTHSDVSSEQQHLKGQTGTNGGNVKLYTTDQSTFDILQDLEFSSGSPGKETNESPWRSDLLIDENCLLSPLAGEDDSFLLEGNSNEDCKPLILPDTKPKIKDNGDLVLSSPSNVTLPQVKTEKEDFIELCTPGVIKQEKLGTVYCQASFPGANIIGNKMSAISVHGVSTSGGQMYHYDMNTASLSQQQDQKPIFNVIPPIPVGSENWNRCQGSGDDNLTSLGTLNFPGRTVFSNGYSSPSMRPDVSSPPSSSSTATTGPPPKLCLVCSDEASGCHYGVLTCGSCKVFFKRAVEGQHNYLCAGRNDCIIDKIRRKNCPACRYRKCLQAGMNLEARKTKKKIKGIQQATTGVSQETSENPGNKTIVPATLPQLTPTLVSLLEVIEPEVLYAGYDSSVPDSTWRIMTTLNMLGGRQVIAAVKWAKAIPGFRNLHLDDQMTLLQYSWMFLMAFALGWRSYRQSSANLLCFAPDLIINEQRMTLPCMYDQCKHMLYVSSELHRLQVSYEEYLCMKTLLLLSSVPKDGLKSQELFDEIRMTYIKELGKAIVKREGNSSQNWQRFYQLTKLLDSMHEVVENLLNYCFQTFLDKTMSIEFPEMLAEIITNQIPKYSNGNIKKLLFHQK

SMILES	Potency [1]	Potency [2]	Potency [3]	Potency [4]	Potency [5]	Potency [6]	Potency [7]	Potency [8]	Potency [9]	Potency [10]	Potency [11]	Potency [12]	Potency [13]	outcome [14]	Potency [15]	outcome [16]	Potency [17]	Potency [18]	Potency [19]
CC(=O)N[C@@H](CC(=O)N[C@@H](CCC(=O)O)C(=O)O)C(=O)O	inactive	inactive	inactive	inactive	inactive	inactive	inactive	inactive	inactive	inactive	inactive	inactive	inactive	inactive	inactive	inactive	–	–	–
CC[C@@]1(O)C[C@H](O[C@H]2C[C@H](N(C)C)[C@H](O[C@H]3C[C@H](O)[C@H](O[C@H]4CCC(=O)[C@H](C)O4)[C@H](C)O3)[C@H](C)O2)c2c(cc3c(c2O)C(=O)c2c(O)cccc2C3=O)[C@H]1C(=O)OC	inactive	15 µM (active)	inactive	1.68 µM (active)	inactive	inactive	inactive	inactive	inactive	inactive	inactive	inactive	inactive	inactive	inactive	inactive	–	–	–
O=S(=O)(O)c1cc(O)c2c(N=Nc3ccc(Nc4ccccc4)c4c(S(=O)(=O)O)cccc34)cc(S(=O)(=O)O)cc2c1	–	–	inactive	–	inactive	–	inactive	inactive	inactive	inactive	inactive	inactive	inactive	inactive	inactive	inactive	inactive	inactive	inactive
COc1cc([C@@H]2c3cc4c(cc3C(O[C@@H]3O[C@@H]5CO[C@@H](C)O[C@H]5[C@H](O)[C@H]3O)C3COC(=O)[C@@H]32)OCO4)cc(OC)c1OP(=O)(O)O (some centres undefined)	inactive	inactive	inactive	inactive	inactive	inactive	inactive	inactive	inactive	inactive	inactive	inactive	inactive	inactive	inactive	inactive	–	–	–
CCNC(=O)[C@@H]1CCCN1C(=O)[C@H](CCCN=C(N)N)NC(=O)[C@H](CC(C)C)NC(=O)[C@@H](Cc1c[nH]c2ccccc12)NC(=O)[C@H](Cc1ccc(O)cc1)NC(=O)[C@H](CO)NC(=O)[C@H](Cc1c[nH]c2ccccc12)NC(=O)[C@H](Cc1cnc[nH]1)NC(=O)[C@@H]1CCC(=O)N1	8.41 µM (active)	8.41 µM (active)	29.8 µM (active)	27.8 µM (active)	inactive	inactive	inactive	inactive	inactive	inactive	inactive	inactive	inactive	inactive	inactive	inactive	–	–	–
CC[C@@H](C)CCCCC(=O)N[C@H](CCN)C(=O)N[C@@H](C(=O)N[C@H](CCN)C(=O)N[C@@H]1CCNC(=O)C([C@@H](C)O)NC(=O)[C@@H](CCN)NC(=O)[C@@H](CCN)NC(=O)[C@@H](CC(C)C)NC(=O)[C@@H](Cc2ccccc2)NC(=O)[C@@H](CCN)NC1=O)[C@@H](C)O (stereo partly drawn) (X3-[dDab][d(aThr)][dDab][dDab][dDab][dF][dL][dDab][dDab][ξThr(3R)]; lactam 4-C)	–	inactive	inactive	–	inactive	inactive	inactive	inactive	inactive	inactive	inactive	inactive	inactive	inactive	inactive	inactive	inactive	inactive	inactive
CC(=O)Oc1cc(C)c(OC(C)=O)c2ccccc12	–	inactive	inactive	–	inactive	inactive	inactive	inactive	–	inactive	inactive	inactive	inactive	inactive	inactive	inactive	inactive	inactive	–
CC(C)[C@@H](C)/C=C/[C@@H](C)[C@H]1CC[C@H]2/C(=C/C=C3\C[C@@H](O)CC[C@@H]3C)CCC[C@]12C	–	–	inactive	–	inactive	inactive	inactive	inactive	inactive	inactive	inactive	inactive	inactive	inactive	inactive	inactive	inactive	–	–
C=Cc1c(C)c2cc3nc(cc4[nH]c(cc5nc(cc1[nH]2)C(C)=C5CCC(=O)OC)c(CCC(=O)O)c4C)[C@@]1(C)C3=CC=C(C(=O)OC)[C@H]1C(=O)OC	–	–	inactive	1.88 µM (active)	inactive	inactive	inactive	inactive	inactive	inactive	inactive	inactive	inactive	inactive	inactive	inactive	inactive	inactive	–
O=C(O)[C@H]1/C(=C/CO)O[C@@H]2CC(=O)N21	inactive	inactive	inactive	inactive	inactive	inactive	inactive	inactive	inactive	inactive	inactive	inactive	inactive	inactive	inactive	inactive	–	–	–
CCC(=O)NS(=O)(=O)c1ccc(-c2c(-c3ccccc3)noc2C)cc1	–	inactive	inactive	–	inactive	inactive	inactive	inactive	inactive	inactive	inactive	inactive	inactive	inactive	inactive	inactive	inactive	inactive	inactive
Cc1ccc(C2(O)CCN(CCCC(=O)c3ccc(F)cc3)CC2)cc1	inactive	inactive	inactive	inactive	inactive	inactive	inactive	inactive	inactive	inactive	inactive	inactive	inactive	inactive	inactive	inactive	–	–	–
O=C1CSC2(CCN(CCCN3c4ccccc4Sc4ccc(Cl)cc43)CC2)N1	–	–	inactive	–	inactive	inactive	inactive	inactive	inactive	inactive	inactive	inactive	inactive	inactive	inactive	inactive	inactive	–	–
